A selection: hits, their analogues and other compounds. The true share with any hit is near 9.4%.
SMN2 splice enh: SMN2 splice variant enhancement | Potency, µM (top dose mostly 46.1 µM), hits mostly activators | 2.8% of 210,000 active | HEK293 SMN2-luciferase splicing reporter, luminescence, 30-36 h | AID 1458; also: nearly all actives have a fitted effect of over 55% in size
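HEK293 cells carry an SMN2 […]–luciferase reporter in which exon 7 inclusion puts luciferase in frame. Cells were plated 10-12 h before compound addition, then incubated 30-36 h at 37C. ONE-Glo luminescence was read; sodium butyrate at 4.5 mM final served as control.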
Rab9 promoter act: activators of Rab9 promoter; Potency, µM (series often up to 9.22 µM), hits mostly activators; Huh7 Rab9 promoter-luciferase reporter, luminescence, 24 h; 2.8% of 320,000 active; also: nearly all actives have a fitted effect of over 60% in size
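Rab9 promoter-driven luciferase in stably transfected Huh7 cells; 1500 cells/well rested 2 h, exposed to compound in DMSO for 24 h at 37 °C, 5% CO2. Luminescence read 10 min after adding luciferase reagent at ambient temperature.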
ELG1 repair inh: inhibitors of ELG1-dependent DNA repair in HEK293T cells. HEK293T ELG1-luciferase reporter, luminescence, 16 h; DNA damage induced by 5-fluorouridine. Potency, µM (doses to about 46.1 µM), usual class: inhibitors. 2.3% of 330,000 active. AID 504467; also: nearly all actives have a fitted effect of over 55% in size
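Quantitative HTS, concentration-response format. 2,000 cells/well co-treated with 5-fluorouridine and compound, 16 hr in 5% CO2 at 37 °C; ONE-Glo luminescence read after 30 min.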
NPC1 prom act: activators of NPC1 promoter; Huh7 NPC1 promoter luciferase reporter, 24 h; Potency, µM (titrated, usually from 9.22 µM), usual class: activators; 2.4% of 320,000 active; also: nearly all actives have a fitted effect of over 60% in size
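In 1536-well qHTS, Huh7 cells harboring an NPC1 promoter–luciferase construct received compound for 24 h; activation was quantified by luminescence following luciferase reagent addition.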
FLuc modulator: inhibits or activates purified firefly luciferase, miR-21 counter-screen; AID 588342; purified FLuc, Km substrates, luminescence inhibition; 6.9% of 360,000 active; Potency, µM (series often up to 57.5 µM), hits mostly inhibitors; P08659; also: nearly all actives have a fitted effect of over 55% in size
Target sequence (P08659 whole entry, looked up): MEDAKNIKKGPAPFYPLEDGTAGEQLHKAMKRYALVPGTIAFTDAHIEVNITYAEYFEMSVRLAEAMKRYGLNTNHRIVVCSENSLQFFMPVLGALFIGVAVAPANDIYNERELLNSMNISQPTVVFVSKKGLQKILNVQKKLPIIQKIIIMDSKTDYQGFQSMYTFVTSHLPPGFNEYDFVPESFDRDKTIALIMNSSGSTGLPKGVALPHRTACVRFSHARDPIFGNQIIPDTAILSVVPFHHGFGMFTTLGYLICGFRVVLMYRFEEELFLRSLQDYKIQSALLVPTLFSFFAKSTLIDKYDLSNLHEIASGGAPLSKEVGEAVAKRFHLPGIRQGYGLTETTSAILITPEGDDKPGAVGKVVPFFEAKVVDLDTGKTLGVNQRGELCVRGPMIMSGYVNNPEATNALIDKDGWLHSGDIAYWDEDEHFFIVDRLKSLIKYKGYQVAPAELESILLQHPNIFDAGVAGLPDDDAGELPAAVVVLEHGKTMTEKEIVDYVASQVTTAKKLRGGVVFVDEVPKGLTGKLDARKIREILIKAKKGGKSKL
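Purified P. pyralis luciferase, 10 nM final, with Km-level 10 uM D-luciferin and 10 uM ATP in 50 mM Tris acetate pH 7.5, 10 mM Mg acetate, 0.01% Tween-20, 0.05% BSA; 6-point qHTS titration about 60 µM downward; luminescence read.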
ELG1 genotoxic: genotoxicity induction in ELG1-luciferase HEK293T cells. 1.3% of 330,000 active. Potency, µM (top dose mostly 46 µM), hits mostly activators. HEK293T ELG1-luciferase reporter, luminescence, 16 h. AID 504466; also: nearly all actives have a fitted effect of over 60% in size
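DMSO vehicle served as control against compound-treated ELG1-luciferase HEK293T cells; exposure lasted 16 hr at 37 °C and 5% CO2, followed by ONE-Glo luminescence detection after 30 min.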
Of the large screens only hits and unclear results are named; the others gave an inactive call. Calls follow the shape of the dose curve; as a rule, active = well fitted curve in the direction sought with a large enough effect; inconclusive = small, poorly fitted or top-dose-only effect, or another doubt; inactive = no such curve, though single readings can be large; an effect the other way counts as inactive or inconclusive.

CCOc1cc(N2CCOCC2)c(OCC)cc1NC(=O)Cc1cccc2ccccc12	ELG1 repair inh 18µM
CC[C@@H]1C=C(C)C[C@H](C)C[C@H](OC)[C@H]2O[C@@](O)(C(=O)C(=O)N3CCCC[C@H]3C(=O)O[C@H](/C(C)=C/[C@@H]3CC[C@@H](O)[C@H](OC)C3)[C@H](C)[C@@H](O)CC1=O)[C@H](C)C[C@@H]2OC	ELG1 repair inh 8.2µM
CCC(N)(C(=O)O)c1ccc(C(=O)O)cc1 (configuration not stated)	none (no result: Rab9 promoter act, ELG1 repair inh, NPC1 prom act, FLuc modulator, ELG1 genotoxic)
COc1ccc(OC)c(CNC(=O)c2ccc(Sc3ccc(C)cc3)c(N)c2)c1	none (no result: SMN2 splice enh, Rab9 promoter act, ELG1 repair inh, NPC1 prom act, ELG1 genotoxic)
Cc1ccc(CNC(=O)c2ccc3c(c2)N(Cc2ccccc2F)C(=O)c2ccccc2S3(=O)=O)cc1	none (no result: Rab9 promoter act, ELG1 repair inh, NPC1 prom act, ELG1 genotoxic)
Cc1ccc(C)c(NC(=O)C2CCCN2S(=O)(=O)c2ccc3c(c2)CCCC(=O)N3)c1 (configuration not stated)	none (no result: SMN2 splice enh, Rab9 promoter act, ELG1 repair inh, NPC1 prom act, ELG1 genotoxic)
Cc1ccc(Nc2nnc(SCC(=O)Nc3cccc(S(=O)(=O)NC4=NCCCCC4)c3)s2)cc1	FLuc modulator 1.9µM
C/C(=N\NC(=O)c1cccc2ccccc12)c1ccccn1	ELG1 repair inh inconclusive, FLuc modulator inconclusive, ELG1 genotoxic inconclusive (no result: SMN2 splice enh)
Cc1cccc(C)c1NC(=O)c1sc(-n2nc(C)c(Cc3ccccc3)c2C)nc1C	none (no result: SMN2 splice enh, Rab9 promoter act, ELG1 repair inh, NPC1 prom act, ELG1 genotoxic)
Cc1cccc(Nc2ncnc3c2cnn3C)c1C	none (no result: SMN2 splice enh, Rab9 promoter act, ELG1 repair inh, NPC1 prom act, ELG1 genotoxic)
CCN(CC)S(=O)(=O)c1ccc(N2CCOCC2)c(NC(=O)Cc2ccccc2)c1	ELG1 repair inh inconclusive
COc1ccc(CCNC(=O)C(=O)N/N=C/c2cccs2)cc1OC	none (no result: SMN2 splice enh)
O=C(Nc1ccc2ccccc2c1)c1cccc(F)c1	Rab9 promoter act 0.708µM, ELG1 repair inh inconclusive, NPC1 prom act 1.26µM, FLuc modulator 2.13µM, ELG1 genotoxic inconclusive (no result: SMN2 splice enh)
Cc1nn2c(C)c(C(=O)NCC(C)c3ccccc3)cnc2c1-c1ccccc1 (configuration not stated)	none (no result: SMN2 splice enh, Rab9 promoter act, ELG1 repair inh, NPC1 prom act, ELG1 genotoxic)
O=c1c(C=NCc2cccnc2)c(C(F)(F)F)[nH]n1-c1nc2ccccc2s1	none (no result: SMN2 splice enh)
CCCCCCC[C@@H](C/C=C/CCC(=O)N(C)C/C(=C/Cl)C/C(=C\C(=O)N1C[C@H](O)CC1=O)OC)OC	ELG1 repair inh inconclusive (no result: SMN2 splice enh, Rab9 promoter act, NPC1 prom act, FLuc modulator)
CC1=C(C(=O)O)N2C(=O)C(NC(=O)C(N)c3ccc(O)cc3)C2SC1 (configuration not stated)	none (no result: Rab9 promoter act, ELG1 repair inh, NPC1 prom act, FLuc modulator, ELG1 genotoxic)
CSCCC(NS(=O)(=O)c1ccc2c(c1)oc(=O)n2C)C(=O)NCc1ccc(F)cc1 (configuration not stated)	none (no result: Rab9 promoter act, ELG1 repair inh, NPC1 prom act, ELG1 genotoxic)
Cc1ccc(CNC(=O)C(C(C)C)N2Cc3ccccc3C2=O)cc1 (configuration not stated)	none (no result: SMN2 splice enh, Rab9 promoter act, ELG1 repair inh, NPC1 prom act, ELG1 genotoxic)
Cc1cc(/C=N/NC(=O)c2cccc([N+](=O)[O-])c2)c(C)n1-c1ccccc1	ELG1 repair inh inconclusive, FLuc modulator 1.7µM, ELG1 genotoxic inconclusive
O=C(Cn1c(=O)oc2ccccc21)Nc1ccc2c(c1)OCCO2	none
Cc1cc(OCC(=O)Nc2ccc3c(c2)OCCO3)ccc1Cl	ELG1 repair inh inconclusive, FLuc modulator 19µM
COc1cccc(C(=O)OCC(=O)c2ccc(Br)s2)c1OC	ELG1 repair inh inconclusive, FLuc modulator 8.5µM (no result: SMN2 splice enh)
NC(N)=NC(=O)c1nc(Cl)c(N2CCCCCC2)nc1N	Rab9 promoter act inconclusive, ELG1 repair inh inconclusive, NPC1 prom act inconclusive, FLuc modulator 4.3µM, ELG1 genotoxic 16µM
Cc1[nH]c(C)c2c(=O)n(-c3ccccc3)ncc12	Rab9 promoter act inconclusive, ELG1 repair inh inconclusive, FLuc modulator inconclusive, ELG1 genotoxic 20.6µM
O=C1C=C(NCc2ccccc2)c2ccccc2C1=O	ELG1 repair inh 12µM (no result: SMN2 splice enh)
O=C(CC1SC(=O)NC1=O)Oc1ccc(/C=N/NC(=O)c2ccccc2O)cc1 (configuration not stated)	FLuc modulator 17µM (no result: SMN2 splice enh)
CCn1c(C)nc2cc(C(=O)N/N=C(\C)c3ccccc3O)ccc21	SMN2 splice enh inconclusive, Rab9 promoter act inconclusive, ELG1 repair inh inconclusive, NPC1 prom act inconclusive, FLuc modulator 13µM
O=c1oc(/C=C/c2ccccc2)nc2sc3c(c12)CCC3	SMN2 splice enh 11µM, Rab9 promoter act inconclusive, ELG1 repair inh inconclusive, FLuc modulator 0.95µM, ELG1 genotoxic 14µM
Nc1c(-c2ccc(Cl)cc2)cnn1-c1cccc([N+](=O)[O-])c1	Rab9 promoter act inconclusive, ELG1 repair inh inconclusive, FLuc modulator 15.1µM
Cc1ncoc1C(=O)Nc1ccc(Oc2ccccc2)cc1	Rab9 promoter act inconclusive, ELG1 repair inh inconclusive, NPC1 prom act inconclusive, FLuc modulator 15µM
COc1ccc(Nc2nc3ccccc3n3cnnc23)cc1	SMN2 splice enh inconclusive, ELG1 repair inh inconclusive

Screens from PubChem BioAssay.
